Source: the supplement of paper PMC6555819

Assays:
Assay in all cases: PBM binding z-score (relative to random genomic background probes); higher = stronger binding; sequences stand for … in GC…GCGATTGACAGCGTAGAATGAAGG
[1] = tested on: PPARg:RXRa DBDmut IVT, anti-RXR (DBD mutation: RXRa K156A/R161A, NR concentration 270 nM, RXRa partner concentration 90 nM)
In short: (§1)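 Binding z-scores take random background probes as their reference. They come from custom Agilent 4×180K protein-binding microarrays incubated 1 h with ligand-free nuclear receptor dimers, with antibodies against each partner (one per run) detecting binding. Scanned fluorescence was regression-normalized.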

[2] = tested on: PPARg:RXRa IVT, anti-PPARg (NR concentration 270 nM, RXRa partner concentration 90 nM)
In short: as §1

[3] = tested on: PPARg DBDmut:RXRa IVT, anti-PPARg (DBD mutation: PPARg1 K132A/R137A, NR concentration 270 nM, RXRa partner concentration 90 nM)
In short: as §1

[4] = tested on: PPARg DBDmut IVT, anti-PPARg (DBD mutation: PPARg1 K132A/R137A, NR concentration 270 nM)
In short: as §1

[5] = tested on: PPARg homodimer (NR concentration 180 nM)
In short: as §1

[6] = tested on: PXR:RXRa (NR concentration 270 nM, RXRa partner concentration 90 nM)
In short: as §1

[7] = tested on: PXR homodimer (NR concentration 270 nM)
In short: as §1

[8] = tested on: RARa:RXR (NR concentration 270 nM, RXRa partner concentration 90 nM)
In short: as §1

[9] = tested on: RARa homodimer (NR concentration 270 nM)
In short: as §1

[10] = tested on: RARb:RXRa (NR concentration 270 nM, RXRa partner concentration 90 nM)
In short: as §1

Row | Sequence | PBM binding z-score [1] | PBM binding z-score [2] | PBM binding z-score [3] | PBM binding z-score [4] | PBM binding z-score [5] | PBM binding z-score [6] | PBM binding z-score [7] | PBM binding z-score [8] | PBM binding z-score [9] | PBM binding z-score [10]
1 | CCTTACGGGTCACGAGGCTATAGCACGACGAGCG | 3.61 | 4.78 | 0.556 | -0.248 | 1.81 | 3.26 | -0.243 | 4.45 | 0.264 | 4.23
2 | ATATGTATGTTATCGGGTCATTCAGTTTGCGCAT | 4.28 | 4.3 | 1.17 | 1.83 | 1.39 | 3.37 | 6.74 | 2.59 | 1.05 | 1.98
3 | TCTCGGAGGACACGAAGGCCAGAGCTTTCCAGAG | 1.5 | 0.0169 | -0.633 | -1.61 | -0.704 | -0.278 | -0.919 | -0.235 | -1.31 | 1.82
4 | CGTCCAAGGTCATAGGAGGTCCGTGAAGACAGAT | 3.08 | 3.47 | 0.84 | 0.63 | 3.87 | 4.93 | 1.26 | 4.68 | 1.62 | 5.04
5 | CCGACTGGGGCAAAAAGGTTACCATACCATCCGG | 2.47 | 2.82 | -0.595 | -1.12 | 0.536 | 1.1 | -0.0306 | 1.87 | 0.158 | 2.05
6 | CCTACTGGGCCATTCAGAGATCATTGATCATATG | 4.48 | 3.51 | 0.0285 | 0.282 | -0.3 | -0.546 | -0.622 | -0.523 | 0.13 | 0.0331
7 | CTTAGCAGGCCAATCTGGGTCACTCAAGGCTTGA | 4.54 | 5.41 | 1.49 | -0.595 | 0.867 | 0.661 | -0.63 | 1.8 | -0.332 | 1.46
8 | CCTACTGTGCCATCAGGTCATTGATATCAACGTT | 4.55 | 4.14 | 2.09 | 1.29 | 2.2 | 2.45 | 1.76 | 2.79 | 2.21 | 2.25
9 | ATCTATAGGTAAAGATAGTTCAGTGAATGCAAAT | 1.2 | 1.29 | 0.937 | 1.26 | 0.82 | 1.65 | 0.751 | 0.916 | 0.797 | 0.78
10 | TCATATAGGTAAAGGTTAAAGTCGAACGATATGA | 3.98 | 4.07 | 1.37 | 1.86 | 1.53 | 2.1 | 0.481 | 3.21 | 1.26 | 2.67
11 | GCTAGTTGGTCCGTAAAAGGTCACACACCGGTCG | 0.234 | 1.86 | 0.724 | 0.195 | 2.89 | 4.94 | 1.12 | 5.63 | 1.86 | 3.99
12 | TGCATGAGGTTATAAGATCAGGGAACGTTGCAAA | -0.354 | 0.643 | 0.656 | 0.178 | 0.466 | 0.667 | -0.0693 | 1.48 | 0.252 | 1.4
13 | TCATATAGGTAAACAGGTGAAAGCCCGTAAGTTA | 4.79 | 4.53 | 1.26 | 0.658 | 0.824 | 0.744 | 0.0524 | 1.07 | 1.58 | 0.738
